Results on one sequence are retold here after paper PMC7862700, “An all-to-all approach to the identification of sequence-specific readers for epigenetic DNA modifications on cytosine”.

What all share (test): DAPPL (digital affinity profiling via proximity ligation, sequencing); 10 mM Tris-HCl pH 7.5, 50 mM NaCl, 1 mM DTT, 4% glycerol, room temperature, 30 min; GST-TFs on glutathione beads, 16-mer random dsDNA library, 0.1% formaldehyde crosslink after washing; high values mean tight binding
One assay concerns the target T1, FEV (Homo sapiens, UniProt Q99581 1-238).
T1 sequence: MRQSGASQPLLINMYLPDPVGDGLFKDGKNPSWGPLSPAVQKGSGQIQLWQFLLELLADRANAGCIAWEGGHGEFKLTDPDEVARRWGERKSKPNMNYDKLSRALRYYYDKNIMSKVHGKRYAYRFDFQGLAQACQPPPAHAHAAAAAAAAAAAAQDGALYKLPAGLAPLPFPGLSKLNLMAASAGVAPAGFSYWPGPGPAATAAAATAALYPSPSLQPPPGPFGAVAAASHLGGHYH
Conditions: protein: recombinant; tags: N-terminal GST; dsDNA, one strand shown. An outline of the steps:
(§1)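 Binding signal is each hexamer's read frequency for a factor divided by its frequency in the tag-only sample. The factors were GST-fused human transcription factors from yeast, captured on glutathione beads, DNA-barcoded and pooled with that sample. Pools were incubated with 200 nmole of a random double-stranded 16-mer DNA library in Tris/NaCl/DTT/glycerol buffer at room temperature for 30 min, then washed, crosslinked with 0.1% formaldehyde, proximity-ligated with BsaI/T4 ligase (1 h, 37 °C), PCR-amplified and sequenced on an Illumina NextSeq500.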

For a further assay, the target named is ETV5 (Homo sapiens, UniProt P41161 1-510). Conditions: protein: recombinant; tags: N-terminal GST; dsDNA, one strand shown. An outline of the steps: as §1
Chain of ETV5 (P41161 whole entry): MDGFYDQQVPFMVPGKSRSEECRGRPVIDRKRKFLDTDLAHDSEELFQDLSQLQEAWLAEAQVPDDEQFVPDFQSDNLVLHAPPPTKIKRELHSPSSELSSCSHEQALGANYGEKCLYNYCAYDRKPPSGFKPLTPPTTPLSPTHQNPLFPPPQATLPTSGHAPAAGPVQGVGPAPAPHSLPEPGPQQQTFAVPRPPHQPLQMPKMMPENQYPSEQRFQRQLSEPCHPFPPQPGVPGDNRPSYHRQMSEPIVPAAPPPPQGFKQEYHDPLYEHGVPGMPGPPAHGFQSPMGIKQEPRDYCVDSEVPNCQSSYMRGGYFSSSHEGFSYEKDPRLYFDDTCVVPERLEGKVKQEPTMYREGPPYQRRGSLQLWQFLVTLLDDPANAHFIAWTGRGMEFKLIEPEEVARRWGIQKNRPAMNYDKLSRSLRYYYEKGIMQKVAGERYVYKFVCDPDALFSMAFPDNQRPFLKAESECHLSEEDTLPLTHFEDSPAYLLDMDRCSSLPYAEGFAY
The next assay addresses HSF1 (Homo sapiens, UniProt Q00613 1-529). Conditions: protein: recombinant; tags: N-terminal GST; chain copies: 3; dsDNA, one strand shown. An outline of the steps: as §1
For the next assay, the target named is T2, SPIC (Homo sapiens, UniProt Q8N5J4 1-248).
T2 sequence: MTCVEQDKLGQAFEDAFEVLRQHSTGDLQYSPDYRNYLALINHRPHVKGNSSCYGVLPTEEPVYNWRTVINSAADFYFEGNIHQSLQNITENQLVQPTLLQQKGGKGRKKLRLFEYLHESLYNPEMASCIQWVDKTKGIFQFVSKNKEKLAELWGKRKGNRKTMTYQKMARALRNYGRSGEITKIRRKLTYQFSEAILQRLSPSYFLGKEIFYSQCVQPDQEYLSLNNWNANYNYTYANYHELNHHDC
Conditions: protein: recombinant; tags: N-terminal GST; dsDNA, one strand shown. An outline of the steps: as §1

The next assay deals with ELF4 (Homo sapiens, UniProt Q99607 1-663). Conditions: protein: recombinant; tags: N-terminal GST; dsDNA, one strand shown. An outline of the steps:
as §1

For a further assay, the target named is T3, ELK4 (Homo sapiens, UniProt P28324-2 1-405).
T3 sequence: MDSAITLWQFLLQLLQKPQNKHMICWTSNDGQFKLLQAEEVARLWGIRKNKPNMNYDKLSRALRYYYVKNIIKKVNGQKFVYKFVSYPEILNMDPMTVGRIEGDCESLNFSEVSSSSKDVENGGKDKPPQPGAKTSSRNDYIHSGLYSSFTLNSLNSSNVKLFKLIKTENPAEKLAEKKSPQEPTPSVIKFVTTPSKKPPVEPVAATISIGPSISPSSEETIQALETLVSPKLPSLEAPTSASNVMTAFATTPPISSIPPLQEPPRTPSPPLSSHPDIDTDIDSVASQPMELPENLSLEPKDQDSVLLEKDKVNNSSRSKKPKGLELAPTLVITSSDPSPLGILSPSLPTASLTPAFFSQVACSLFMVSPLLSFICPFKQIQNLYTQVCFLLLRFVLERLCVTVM
Conditions: protein: recombinant; tags: N-terminal GST; dsDNA, one strand shown. An outline of the steps: as §1

Another assay has as its target T4, ETV2 (Homo sapiens, UniProt O00321 1-342).
T4 sequence: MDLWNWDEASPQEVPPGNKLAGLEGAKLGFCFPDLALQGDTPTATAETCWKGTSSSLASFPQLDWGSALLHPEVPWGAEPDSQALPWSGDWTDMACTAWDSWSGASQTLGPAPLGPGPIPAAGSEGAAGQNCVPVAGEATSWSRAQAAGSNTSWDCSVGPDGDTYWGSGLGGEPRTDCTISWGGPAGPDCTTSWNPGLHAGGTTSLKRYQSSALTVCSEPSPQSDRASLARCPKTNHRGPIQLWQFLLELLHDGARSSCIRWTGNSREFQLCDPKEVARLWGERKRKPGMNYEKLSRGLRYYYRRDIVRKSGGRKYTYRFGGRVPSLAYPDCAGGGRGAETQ
Conditions: protein: recombinant; tags: N-terminal GST; dsDNA, one strand shown. An outline of the steps:
as §1

Another assay deals with T5, ELF3 (Homo sapiens, UniProt P78545 1-371).
T5 sequence: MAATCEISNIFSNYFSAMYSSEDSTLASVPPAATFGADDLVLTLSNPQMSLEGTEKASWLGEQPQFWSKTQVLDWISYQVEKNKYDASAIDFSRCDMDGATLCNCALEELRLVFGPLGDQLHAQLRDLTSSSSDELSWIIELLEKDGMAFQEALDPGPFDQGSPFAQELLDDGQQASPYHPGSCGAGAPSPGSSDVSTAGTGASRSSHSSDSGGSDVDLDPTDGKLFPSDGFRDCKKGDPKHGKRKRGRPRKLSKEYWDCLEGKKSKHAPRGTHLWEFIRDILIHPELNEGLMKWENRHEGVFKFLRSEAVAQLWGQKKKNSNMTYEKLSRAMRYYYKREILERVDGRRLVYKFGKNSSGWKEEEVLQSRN
Conditions: protein: recombinant; tags: N-terminal GST; dsDNA, one strand shown. An outline of the steps:
as §1

Another assay deals with CRX (Homo sapiens, UniProt O43186 1-299). Conditions: protein: recombinant; tags: N-terminal GST; dsDNA, one strand shown. An outline of the steps: as §1
Chain of CRX (O43186 whole entry): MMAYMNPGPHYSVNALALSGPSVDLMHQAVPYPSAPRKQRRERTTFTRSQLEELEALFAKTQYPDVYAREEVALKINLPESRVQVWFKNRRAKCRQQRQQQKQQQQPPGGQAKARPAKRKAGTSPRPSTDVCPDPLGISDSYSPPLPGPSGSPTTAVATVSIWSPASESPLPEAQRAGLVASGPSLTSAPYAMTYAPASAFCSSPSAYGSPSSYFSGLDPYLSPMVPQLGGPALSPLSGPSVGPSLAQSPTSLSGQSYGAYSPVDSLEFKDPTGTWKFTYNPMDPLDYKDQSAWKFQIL
For the next assay, the target named is ETV1 (Homo sapiens, UniProt P50549 1-477). Conditions: protein: recombinant; tags: N-terminal GST; dsDNA, one strand shown. An outline of the steps:
as §1

The next assay has as its target T6, ERF (Homo sapiens, UniProt P50548 1-548).
T6 sequence: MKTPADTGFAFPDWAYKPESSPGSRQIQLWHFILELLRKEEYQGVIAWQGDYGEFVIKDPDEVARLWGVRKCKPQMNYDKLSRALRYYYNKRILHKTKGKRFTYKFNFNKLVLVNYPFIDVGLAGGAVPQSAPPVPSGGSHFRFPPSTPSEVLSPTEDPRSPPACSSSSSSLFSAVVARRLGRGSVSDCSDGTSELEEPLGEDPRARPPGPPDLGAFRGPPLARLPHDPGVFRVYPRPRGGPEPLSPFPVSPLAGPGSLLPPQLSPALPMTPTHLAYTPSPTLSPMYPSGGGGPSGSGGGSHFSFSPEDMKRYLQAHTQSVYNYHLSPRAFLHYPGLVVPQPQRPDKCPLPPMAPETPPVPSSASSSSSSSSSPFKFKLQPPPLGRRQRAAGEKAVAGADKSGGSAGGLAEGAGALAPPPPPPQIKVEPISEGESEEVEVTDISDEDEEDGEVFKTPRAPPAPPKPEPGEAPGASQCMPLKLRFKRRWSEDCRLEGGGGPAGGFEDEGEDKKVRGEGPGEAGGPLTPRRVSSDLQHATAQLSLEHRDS
Conditions: protein: recombinant; tags: N-terminal GST; dsDNA, one strand shown. An outline of the steps:
as §1

Another assay deals with T7, ETV3L (Homo sapiens, UniProt Q6ZN32 1-361).
T7 sequence: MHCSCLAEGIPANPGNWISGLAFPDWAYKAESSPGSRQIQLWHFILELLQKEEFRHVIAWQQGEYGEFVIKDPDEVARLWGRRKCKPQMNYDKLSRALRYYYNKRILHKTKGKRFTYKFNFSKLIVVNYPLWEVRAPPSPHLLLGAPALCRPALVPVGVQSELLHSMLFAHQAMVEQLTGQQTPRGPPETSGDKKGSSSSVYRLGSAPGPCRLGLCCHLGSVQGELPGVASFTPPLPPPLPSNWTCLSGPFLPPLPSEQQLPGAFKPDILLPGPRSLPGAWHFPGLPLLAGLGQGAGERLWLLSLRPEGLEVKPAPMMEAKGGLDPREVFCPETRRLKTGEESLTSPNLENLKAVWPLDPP
Conditions: protein: recombinant; tags: N-terminal GST; dsDNA, one strand shown. An outline of the steps:
as §1

The target of another assay is T8, ETS2 (Homo sapiens, UniProt P15036 1-469).
T8 sequence: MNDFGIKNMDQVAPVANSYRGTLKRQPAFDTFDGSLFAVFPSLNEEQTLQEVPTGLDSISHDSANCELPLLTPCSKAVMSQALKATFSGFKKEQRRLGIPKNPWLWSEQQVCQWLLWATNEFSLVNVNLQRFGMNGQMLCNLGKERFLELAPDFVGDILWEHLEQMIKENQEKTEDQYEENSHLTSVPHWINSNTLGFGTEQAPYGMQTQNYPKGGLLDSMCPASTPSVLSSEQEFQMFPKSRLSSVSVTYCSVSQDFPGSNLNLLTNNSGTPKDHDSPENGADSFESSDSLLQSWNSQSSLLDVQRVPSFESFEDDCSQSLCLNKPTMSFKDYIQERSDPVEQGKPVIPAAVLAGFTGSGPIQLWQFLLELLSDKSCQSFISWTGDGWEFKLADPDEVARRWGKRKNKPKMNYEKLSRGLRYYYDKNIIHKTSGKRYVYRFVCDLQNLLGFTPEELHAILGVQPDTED
To be noted: protein: recombinant; tags: N-terminal GST; dsDNA, one strand shown. An outline of the steps:
as §1

The target in another assay is T9, SPDEF (Homo sapiens, UniProt O95238 1-335).
T9 sequence: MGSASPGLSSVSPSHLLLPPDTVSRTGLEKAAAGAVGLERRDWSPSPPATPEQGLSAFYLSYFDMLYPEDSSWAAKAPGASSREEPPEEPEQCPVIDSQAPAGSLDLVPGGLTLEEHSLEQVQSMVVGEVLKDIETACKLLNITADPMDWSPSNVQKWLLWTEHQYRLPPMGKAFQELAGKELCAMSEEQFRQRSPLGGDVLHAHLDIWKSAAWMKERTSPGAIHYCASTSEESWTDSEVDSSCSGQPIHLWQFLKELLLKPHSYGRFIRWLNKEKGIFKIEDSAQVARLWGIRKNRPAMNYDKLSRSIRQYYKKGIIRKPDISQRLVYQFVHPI
Conditions: protein: recombinant; tags: N-terminal GST; dsDNA, one strand shown. An outline of the steps:
as §1

A further assay addresses T10, ETV7 (Homo sapiens, UniProt Q9Y603 1-341).
T10 sequence: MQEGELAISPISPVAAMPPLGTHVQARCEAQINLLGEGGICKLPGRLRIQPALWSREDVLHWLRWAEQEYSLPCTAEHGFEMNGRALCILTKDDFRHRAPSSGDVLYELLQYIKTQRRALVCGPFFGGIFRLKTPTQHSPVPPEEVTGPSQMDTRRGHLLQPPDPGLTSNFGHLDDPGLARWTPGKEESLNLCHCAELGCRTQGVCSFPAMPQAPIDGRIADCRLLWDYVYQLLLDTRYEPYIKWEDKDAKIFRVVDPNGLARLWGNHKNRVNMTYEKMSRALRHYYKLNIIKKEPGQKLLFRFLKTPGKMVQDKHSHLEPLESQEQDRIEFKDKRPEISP
To be noted: protein: recombinant; tags: N-terminal GST; dsDNA, one strand shown. An outline of the steps:
as §1

A further assay has as its target T11, ELF5 (Homo sapiens, UniProt Q9UKW6-2 1-255).
T11 sequence: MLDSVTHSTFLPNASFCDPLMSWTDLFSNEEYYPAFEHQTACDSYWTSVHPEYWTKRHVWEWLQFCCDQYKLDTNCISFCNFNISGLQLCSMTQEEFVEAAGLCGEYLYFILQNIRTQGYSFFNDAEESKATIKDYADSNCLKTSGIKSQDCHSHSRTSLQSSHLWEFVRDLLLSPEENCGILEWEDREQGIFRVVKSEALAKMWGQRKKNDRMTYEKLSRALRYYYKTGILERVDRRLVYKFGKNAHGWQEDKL
Conditions: protein: recombinant; tags: N-terminal GST; dsDNA, one strand shown. An outline of the steps: as §1

Another assay addresses T12, ETV3 (Homo sapiens, UniProt P41162-2 1-143).
T12 sequence: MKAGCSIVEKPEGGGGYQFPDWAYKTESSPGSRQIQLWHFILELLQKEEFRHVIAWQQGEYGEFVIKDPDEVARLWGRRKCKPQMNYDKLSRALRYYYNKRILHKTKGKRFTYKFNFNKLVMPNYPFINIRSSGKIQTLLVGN
To be noted: protein: recombinant; tags: N-terminal GST; dsDNA, one strand shown. An outline of the steps:
as §1

The next assay addresses ETV6 (Homo sapiens, UniProt P41212 1-452). To be noted: protein: recombinant; tags: N-terminal GST; dsDNA, one strand shown. An outline of the steps:
as §1

Chain of ELF4 (Q99607 whole entry): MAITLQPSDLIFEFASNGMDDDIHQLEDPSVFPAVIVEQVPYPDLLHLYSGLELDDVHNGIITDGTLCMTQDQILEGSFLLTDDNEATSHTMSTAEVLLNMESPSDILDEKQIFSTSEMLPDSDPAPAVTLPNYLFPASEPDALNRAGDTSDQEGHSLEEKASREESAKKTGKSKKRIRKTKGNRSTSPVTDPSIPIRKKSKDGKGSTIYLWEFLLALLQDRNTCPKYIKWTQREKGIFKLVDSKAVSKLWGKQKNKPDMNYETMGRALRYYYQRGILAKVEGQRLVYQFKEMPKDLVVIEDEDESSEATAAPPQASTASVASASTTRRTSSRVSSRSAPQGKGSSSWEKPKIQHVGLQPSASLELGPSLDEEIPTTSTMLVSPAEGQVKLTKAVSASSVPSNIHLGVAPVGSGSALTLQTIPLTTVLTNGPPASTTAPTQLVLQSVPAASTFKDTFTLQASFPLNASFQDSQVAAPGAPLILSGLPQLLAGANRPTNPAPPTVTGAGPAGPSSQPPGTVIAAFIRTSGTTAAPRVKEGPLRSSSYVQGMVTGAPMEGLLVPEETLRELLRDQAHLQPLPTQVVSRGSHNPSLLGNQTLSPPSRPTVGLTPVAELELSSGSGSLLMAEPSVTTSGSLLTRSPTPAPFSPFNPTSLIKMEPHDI
Chain of ETV1 (P50549 whole entry): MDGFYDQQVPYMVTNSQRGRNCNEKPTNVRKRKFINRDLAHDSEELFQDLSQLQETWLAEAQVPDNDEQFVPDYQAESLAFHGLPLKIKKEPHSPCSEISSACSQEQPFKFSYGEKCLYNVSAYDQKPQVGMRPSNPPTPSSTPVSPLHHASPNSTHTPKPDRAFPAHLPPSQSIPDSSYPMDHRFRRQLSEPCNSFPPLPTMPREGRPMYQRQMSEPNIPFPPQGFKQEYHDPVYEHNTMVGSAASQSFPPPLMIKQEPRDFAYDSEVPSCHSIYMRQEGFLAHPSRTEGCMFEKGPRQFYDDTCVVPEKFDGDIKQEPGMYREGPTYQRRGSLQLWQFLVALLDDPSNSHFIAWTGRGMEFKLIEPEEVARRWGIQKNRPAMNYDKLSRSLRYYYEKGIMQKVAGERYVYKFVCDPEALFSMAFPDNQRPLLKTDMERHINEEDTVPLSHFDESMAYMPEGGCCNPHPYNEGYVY
Chain of HSF1 (Q00613 whole entry): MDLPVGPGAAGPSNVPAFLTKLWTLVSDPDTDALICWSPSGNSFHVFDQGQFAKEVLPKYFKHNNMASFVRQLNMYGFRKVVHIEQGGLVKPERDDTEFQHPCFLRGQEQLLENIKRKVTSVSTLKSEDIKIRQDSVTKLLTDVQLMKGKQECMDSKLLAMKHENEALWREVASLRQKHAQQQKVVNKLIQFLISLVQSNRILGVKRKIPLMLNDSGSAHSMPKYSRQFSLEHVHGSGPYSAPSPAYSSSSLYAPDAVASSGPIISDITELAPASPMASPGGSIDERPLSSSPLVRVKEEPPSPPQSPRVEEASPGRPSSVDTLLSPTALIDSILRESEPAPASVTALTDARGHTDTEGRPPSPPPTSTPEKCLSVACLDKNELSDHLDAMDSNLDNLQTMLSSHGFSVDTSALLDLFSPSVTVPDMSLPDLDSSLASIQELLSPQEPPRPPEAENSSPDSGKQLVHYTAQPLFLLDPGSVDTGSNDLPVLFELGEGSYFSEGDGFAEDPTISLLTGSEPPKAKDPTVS
Chain of ETV6 (P41212 whole entry): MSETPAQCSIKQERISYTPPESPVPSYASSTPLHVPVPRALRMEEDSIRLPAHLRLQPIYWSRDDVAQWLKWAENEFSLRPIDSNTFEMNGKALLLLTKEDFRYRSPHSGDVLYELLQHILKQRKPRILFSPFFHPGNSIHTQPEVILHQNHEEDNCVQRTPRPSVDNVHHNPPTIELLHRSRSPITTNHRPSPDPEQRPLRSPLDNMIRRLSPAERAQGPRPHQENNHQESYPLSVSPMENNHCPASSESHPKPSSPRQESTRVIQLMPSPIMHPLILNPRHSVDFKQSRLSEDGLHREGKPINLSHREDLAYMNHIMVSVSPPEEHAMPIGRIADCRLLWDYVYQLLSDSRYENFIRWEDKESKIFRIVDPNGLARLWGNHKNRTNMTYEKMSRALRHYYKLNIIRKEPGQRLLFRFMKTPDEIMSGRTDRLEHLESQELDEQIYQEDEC

For GTGCTT, the binding signal with FEV is 1.25 fold enrichment (6-mer frequency, TF over GST control); with ETV5, 1.19 fold enrichment (6-mer frequency, TF over GST control); in the assay with HSF1, 1.05 fold enrichment (6-mer frequency, TF over GST control); in the assay with SPIC, 1.46 fold enrichment (6-mer frequency, TF over GST control); with ELF4, 1.27 fold enrichment (6-mer frequency, TF over GST control); with ELK4, 1.1 fold enrichment (6-mer frequency, TF over GST control). Besides, the binding signal with ETV2 is 1.41 fold enrichment (6-mer frequency, TF over GST control); in the assay with ELF3, 1.14 fold enrichment (6-mer frequency, TF over GST control); with CRX, 1.14 fold enrichment (6-mer frequency, TF over GST control); in the assay with ETV1, 1.16 fold enrichment (6-mer frequency, TF over GST control); with ERF, 1.26 fold enrichment (6-mer frequency, TF over GST control); in the assay with ETV3L, 1.14 fold enrichment (6-mer frequency, TF over GST control). Also, the binding signal with ETS2 is 1.25 fold enrichment (6-mer frequency, TF over GST control); in the assay with SPDEF, 1.37 fold enrichment (6-mer frequency, TF over GST control); with ETV7, 1.3 fold enrichment (6-mer frequency, TF over GST control); in the assay with ELF5, 1.41 fold enrichment (6-mer frequency, TF over GST control); with ETV3 it was 1.3 fold enrichment (6-mer frequency, TF over GST control); with ETV6, 1.37 fold enrichment (6-mer frequency, TF over GST control).
